Data taken from PubChem BioAssay AID2330 (Broad Institute, 2010).
Screen size: about 37,000 compounds; about 2,800 (7.6%) were called active. About 1% were inconclusive and are not listed. For the sample, actives were picked, then their nearest neighbours and some compounds at random. Unmarked numbers belong to inactive results. Rule as the data show it: active = inhibition above about 80%; inconclusive = no clear call, values can overlap the other calls; inactive = below that.

Test: NOMO-1 AML cell viability reduction, primary screen, STK33 inhibitor project, CellTiter-Glo luminescence (AID 2330)
Conditions: NOMO-1 AML viability, 72 h, hits give high values, concentration not given here
Compound `C[C@H]1CN([C@@H](C)CO)C(=O)c2cc(NC(=O)Nc3cccc4ccccc34)ccc2O[C@@H]1CN(C)C` has an inhibition of -2.04%. `C[C@H]1CN([C@@H](C)CO)C(=O)c2cccc(NC(=O)NC3CCCCC3)c2O[C@H]1CN(C)CC1CCCCC1` showed an inhibition of 15.4%. With `Cc1ccc(S(=O)(=O)Nc2ccc3c(c2)CC(=O)N([C@@H](C)CO)C[C@@H](C)[C@@H](CN(C)S(=O)(=O)c2ccccc2)O3)cc1` the inhibition was 5.59%. In the case of `C[C@@H]1CN([C@H](C)CO)C(=O)c2cccc(NC(=O)Nc3ccccc3)c2O[C@H]1CN(C)Cc1ccccc1`, the inhibition is reported as 75.5%. In the case of `C[C@@H]1CN([C@H](C)CO)C(=O)Cc2cc(N(C)C)ccc2O[C@@H]1CN(C)Cc1ccccc1`, the inhibition is reported as 124% (active). With `COC(=O)C1=C(C)Nc2c(c(=O)n(C)c(=O)n2C)C1c1cccc(OCc2ccccc2)c1` (stereo not drawn) the inhibition was 7.28%. For `COc1cc(C2c3c(cc(OC)c(O)c3OC)CC(CO[C@@H]3O[C@H](CO)[C@@H](O)[C@H](O)[C@H]3O)C2CO)cc(OC)c1O` (stereo partly drawn), the inhibition was -1.41%. For `C[C@H](CO)N1C[C@H](C)[C@H](CN(C)Cc2ccc(-c3ccccc3)cc2)Oc2ccc(NC(=O)Nc3ccc(F)cc3)cc2CC1=O`, the inhibition was 110% (active). With `O=C(c1cc2ccccc2oc1=O)N(Cc1ccc(F)cc1)Cc1ccco1` the inhibition was -0.0617%. For `COc1ccc(CN(C)C[C@H]2Oc3c(NC(=O)C4CCCCC4)cccc3C(=O)N([C@@H](C)CO)C[C@H]2C)cc1`, the inhibition was 2.14%. `COc1c2c(cc3occ(-c4ccc5c(c4)OCO5)c(=O)c13)OC(C)(C)C=C2` showed an inhibition of 23.7%. With `COc1cc(/C=C/C(=O)O[C@@H]2O[C@H](CO[C@@H]3O[C@H](CO)[C@@H](O)[C@H](O)[C@H]3O)[C@@H](O)[C@H](O)[C@H]2OC(=O)/C=C/c2cc(OC)c(O)c(OC)c2)cc(OC)c1O` the inhibition was 14.7%. For `COc1ccc(S(=O)(=O)N(C)C[C@H]2Oc3ccc(NC(=O)Nc4c(C)noc4C)cc3C(=O)N([C@H](C)CO)C[C@H]2C)cc1`, the inhibition was 8.03%. In the case of `C[C@@H]1CN([C@@H](C)CO)C(=O)c2cc(NC(=O)Nc3cccc4ccccc34)ccc2O[C@@H]1CN(C)C(=O)Nc1cccc2ccccc12`, the inhibition is reported as 76.6%. For `Cc1ccc(NC(=O)C2C3C=CC(C3)C2C(=O)O)cc1` (stereo not drawn), the inhibition was -5.27%. With `CC1(C)Cc2c(sc3ncn4nc(COc5ccc(Cl)cc5)nc4c23)C(C)(C)N1` the inhibition was 142% (active). For `Cc1noc(C)c1S(=O)(=O)Nc1ccc2c(c1)CC(=O)N([C@@H](C)CO)C[C@@H](C)[C@@H](CN(C)C(=O)Nc1ccc(C(F)(F)F)cc1)O2`, the inhibition was 14.7%. Compound `Cc1ccc(Cn2c(NCc3nc4ccccc4n3C)nc3ccccc32)cc1` has an inhibition of 7.82%. Work on `C[C@@H]1CN([C@@H](C)CO)C(=O)c2cccc(NC(=O)CCCCCC(=O)Nc3ccccc3N)c2O[C@H]1CN(C)C(=O)Nc1cccc2ccccc12` yielded an inhibition of 10.8%. Compound `C[C@H](CO)N1C[C@H](C)[C@H](CN(C)Cc2ccccc2)Oc2ccc(NC(=O)Cc3ccccc3)cc2C1=O` has an inhibition of 7.66%. With `C[C@@H]1CN([C@@H](C)CO)C(=O)Cc2cc(NC(=O)Cc3ccccc3)ccc2O[C@@H]1CN(C)Cc1ccc(Oc2ccccc2)cc1` the inhibition was 127% (active). With `CN1C(=O)C(Cc2ccccc2)(Cc2ccccc2)c2ccccc21` the inhibition was 96.7% (active). `C[C@@H]1CN([C@@H](C)CO)C(=O)c2cccc(NC(=O)C3CC3)c2O[C@@H]1CN(C)Cc1ccccc1` showed an inhibition of 4.47%. For `C[C@@H]1CN([C@@H](C)CO)C(=O)Cc2cc(NC(=O)Nc3cccc4ccccc34)ccc2O[C@@H]1CN(C)CC1CCCCC1`, the inhibition was 117% (active). With `CCOC(=O)c1cc(=O)c2ccc(OCc3ccccc3)cc2o1` the inhibition was 105% (active). In the case of `O=C(Nc1ccc(Cl)cc1C(=O)NCc1ccco1)c1ccco1`, the inhibition is reported as 31.2%. Work on `COc1ccc(S(=O)(=O)Nc2ccc3c(c2)CC(=O)N([C@H](C)CO)C[C@@H](C)[C@@H](CN(C)C(=O)Nc2cccc4ccccc24)O3)cc1` yielded an inhibition of -1.33%. With `CC(C)NC(=O)Nc1ccc2c(c1)C(=O)N([C@@H](C)CO)C[C@@H](C)[C@H](CN(C)C(=O)NC1CCCCC1)O2` the inhibition was 30.5%. `COc1ccccc1CCNC(=O)c1cnccn1` gave an inhibition of 4.1%. For `COc1ccc(NC(=O)Nc2ccc3c(c2)C(=O)N([C@H](C)CO)C[C@H](C)[C@@H](CN(C)C(=O)NC2CCCCC2)OCCCC[C@@H](C)O3)cc1`, the inhibition was -9.45%. Work on `C[C@H]1CN([C@@H](C)CO)C(=O)c2cc(NC(=O)C3CC3)ccc2O[C@@H]1CN(C)Cc1ccc(Oc2ccccc2)cc1` yielded an inhibition of 16.2%. `Cc1ccc(S(=O)(=O)Nc2ccc3c(c2)CC(=O)N([C@@H](C)CO)C[C@H](C)[C@H](CN(C)Cc2ccccc2)O3)cc1` gave an inhibition of 26%. For `COc1cccc2cc(C(=O)Nc3sc4c(c3C(N)=O)CCCCC4)c(=O)oc12`, the inhibition was 6.77%. With `C[C@H]1CN([C@@H](C)CO)C(=O)Cc2cc(NC(=O)Nc3ccc4c(c3)OCO4)ccc2O[C@H]1CN(C)Cc1ccc(C(=O)Nc2ccccc2N)cc1` the inhibition was 127% (active). `C[C@H]1CN([C@@H](C)CO)C(=O)c2cc(NC(=O)Nc3ccccc3)ccc2O[C@@H]1CN(C)C(=O)Nc1ccccc1` showed an inhibition of 6.27%. `CC(C)NC(=O)N(C)C[C@H]1Oc2ccc(NC(=O)CCCCCC(=O)Nc3ccccc3N)cc2CC(=O)N([C@@H](C)CO)C[C@H]1C` gave an inhibition of 7.18%. In the case of `Cc1noc(C)c1NC(=O)Nc1ccc2c(c1)C(=O)N([C@@H](C)CO)C[C@@H](C)[C@@H](CN(C)CC1CCCCC1)O2`, the inhibition is reported as -6.14%. In the case of `COc1ccccc1NC(=O)CSc1nc2cc3ccccc3cc2[nH]1`, the inhibition is reported as 108% (active). `Cc1cccc(C)c1NC(=O)C(C)N(c1ccc(Cl)cc1)S(C)(=O)=O` (stereo not drawn) gave an inhibition of -16.6%. `CC(C)NC(=O)Nc1ccc2c(c1)CC(=O)N([C@H](C)CO)C[C@H](C)[C@H](CN(C)Cc1ccc3c(c1)OCO3)O2` gave an inhibition of 14.7%. With `Cc1noc(C)c1NC(=O)Nc1ccc2c(c1)C(=O)N([C@@H](C)CO)C[C@H](C)[C@@H](CN(C)C)O2` the inhibition was 17.2%. Compound `COc1ccc(NC(=O)Nc2nn(Cc3ccc(Cl)cc3Cl)cc2Br)cc1OC` has an inhibition of 39.9%. `COc1ccc(N(C(C)C(=O)Nc2cccc(Br)c2)S(C)(=O)=O)cc1` (stereo not drawn) showed an inhibition of -13.9%. In the case of `C[C@@H]1CN([C@@H](C)CO)C(=O)c2cccc(NS(=O)(=O)c3cccs3)c2O[C@H]1CN(C)Cc1ccncc1`, the inhibition is reported as -14.5%. `C[C@H](CO)N1C[C@H](C)[C@H](CN(C)CC2CC2)Oc2ccc(NS(=O)(=O)c3ccccc3)cc2CC1=O` gave an inhibition of 20.8%. `C[C@@H]1CN([C@@H](C)CO)C(=O)Cc2cc(NC(=O)Nc3ccccc3)ccc2O[C@@H]1CN(C)S(=O)(=O)c1ccc(F)cc1` showed an inhibition of 14.1%. With `CCOC(=O)c1nnn2c1nc(N1CCN(c3ccccc3)CC1)c1ccccc12` the inhibition was 101% (active). Work on `C[C@H](CO)N1C[C@H](C)[C@H](CN(C)Cc2ccc3c(c2)OCO3)Oc2c(NS(=O)(=O)c3ccccc3)cccc2C1=O` yielded an inhibition of -8.2%. For `C[C@H]1CN([C@@H](C)CO)C(=O)c2cccc(NS(=O)(=O)c3ccccc3)c2O[C@@H]1CN(C)S(=O)(=O)c1cn(C)cn1`, the inhibition was -9.26%. With `C[C@H]1CN([C@@H](C)CO)C(=O)Cc2cc(NC(=O)C3CCCCC3)ccc2O[C@H]1CN(C)C(=O)Nc1ccc(C(F)(F)F)cc1` the inhibition was 11.2%. `C[C@H]1CN([C@@H](C)CO)C(=O)c2cc(NC(=O)CCN3CCOCC3)ccc2O[C@@H]1CN(C)C(=O)Nc1ccc(C(F)(F)F)cc1` showed an inhibition of 22.5%. `COc1cc(NC(=O)COc2ccc(Cl)cc2C)c(OC)cc1Cl` showed an inhibition of -5.6%. `Cc1noc(C)c1NC(=O)Nc1ccc2c(c1)C(=O)N([C@H](C)CO)C[C@@H](C)[C@@H](CN(C)Cc1ccccc1)O2` showed an inhibition of -0.997%. `CN(C)c1nc(SCCO)nc(N(C)C)n1` showed an inhibition of 33.8%. Work on `COc1cc(C(C)=O)ccc1OCC(O)Cn1nc(C)cc1C` (stereo not drawn) yielded an inhibition of 10.2%. In the case of `C[C@H]1CN([C@@H](C)CO)C(=O)Cc2cc(NC(=O)Cc3ccccc3)ccc2O[C@@H]1CN(C)Cc1ccc(Cl)c(Cl)c1`, the inhibition is reported as 96.8% (active). `Cc1ccc(NC(=O)COc2ccccc2C)c([N+](=O)[O-])c1` gave an inhibition of -19.4%. Compound `C[C@@H]1CN([C@@H](C)CO)C(=O)c2cccc(NS(=O)(=O)c3ccccc3)c2O[C@@H]1CN(C)S(=O)(=O)c1ccc(F)cc1` has an inhibition of 65%. With `COc1cc(O[C@@H]2O[C@H](CO[C@H]3OC[C@](O)(COC(=O)c4ccc(O)c(OC)c4)[C@H]3O)[C@@H](O)[C@H](O)[C@H]2O)ccc1O` the inhibition was 120% (active). For `Cc1ccc([N+](=O)[O-])cc1NC(=O)CSC1=NCCS1`, the inhibition was 21.4%. For `N#C/C(=C\c1ccc(O)c(O)c1)C(=O)NCc1ccccc1`, the inhibition was 133% (active). Work on `C[C@@H]1CN([C@@H](C)CO)C(=O)c2cccc(NC(=O)NC3CCCCC3)c2O[C@@H]1CN(C)CC1CCCCC1` yielded an inhibition of 15.8%. For `COC(=O)c1c(C)n(CCNc2ccc([N+](=O)[O-])cc2)c2ccc(O)cc12`, the inhibition was 32.6%. For `C[C@H]1CN([C@@H](C)CO)C(=O)c2cccc(NS(=O)(=O)c3ccc(Cl)cc3)c2O[C@@H]1CN(C)Cc1ccc(Oc2ccccc2)cc1`, the inhibition was 44.7%. Work on `C[C@H]1CN([C@@H](C)CO)C(=O)c2cccc(NC(=O)Nc3ccccc3)c2O[C@@H]1CN(C)S(C)(=O)=O` yielded an inhibition of -0.709%. For `C[C@H](CO)N1C[C@H](C)[C@@H](CN(C)Cc2ccc(C(=O)Nc3ccccc3N)cc2)Oc2c(NC(=O)c3ccc(-c4nccs4)cc3)cccc2C1=O`, the inhibition was 138% (active). Compound `C[C@@H]1CN([C@H](C)CO)C(=O)c2cccc(NC(=O)Nc3ccc(F)cc3)c2O[C@@H]1CN(C)Cc1ccc(C(F)(F)F)cc1` has an inhibition of 35.7%. In the case of `C[C@@H]1CN([C@H](C)CO)C(=O)c2cc(NS(=O)(=O)c3cn(C)cn3)ccc2O[C@@H]1CN(C)Cc1ccc(C(=O)Nc2ccccc2N)cc1`, the inhibition is reported as 20.1%. In the case of `O=C1Cc2ccc(F)cc2CC1C1=Cc2ccc(F)cc2CC1` (stereo not drawn), the inhibition is reported as 114% (active). `Cc1ccc(S(=O)(=O)N(C)C[C@H]2Oc3ccc(NC(=O)C4CC4)cc3C(=O)N([C@H](C)CO)C[C@H]2C)cc1` showed an inhibition of 32.5%. Compound `C[C@@H]1CN([C@@H](C)CO)C(=O)c2cc(NS(=O)(=O)c3ccccc3)ccc2O[C@@H]1CN(C)Cc1ccc(C(=O)O)cc1` has an inhibition of 28.2%. With `C[C@@H]1CN([C@H](C)CO)C(=O)c2cccc(NC(=O)Nc3cccc4ccccc34)c2O[C@@H]1CN(C)C(=O)Nc1ccc(F)cc1` the inhibition was 97% (active). For `C[C@@H]1CN([C@H](C)CO)C(=O)Cc2cc(NC(=O)Nc3ccc(C(F)(F)F)cc3)ccc2O[C@H]1CN(C)Cc1ccc(-c2ccccc2)cc1`, the inhibition was 128% (active). Work on `CC1CCC(C(C)C)C(=O)/C1=C\c1ccc(NC(=O)CCC(=O)O)cc1` (stereo not drawn) yielded an inhibition of 10%. `C[C@@H]1CN([C@H](C)CO)C(=O)c2cccc(NS(=O)(=O)c3ccc(Cl)cc3)c2O[C@@H]1CN(C)Cc1ccc(Cl)c(Cl)c1` gave an inhibition of 33.7%. `O=C(c1ccccc1)c1cnn(-c2ccc(Cl)cc2)n1` showed an inhibition of 18.2%. Work on `C[C@@H]1CN([C@@H](C)CO)C(=O)c2cccc(NC(=O)c3ccc(-c4nccs4)cc3)c2O[C@@H]1CN(C)Cc1ccncc1` yielded an inhibition of 35.3%. In the case of `O=C(Nc1ccccc1)Nc1ccc(C2SCCS2)cc1`, the inhibition is reported as 89.9% (active).
